# According to the supplement of paper PMC7866885, “A novel bicyclic 2,4-diaminopyrimidine inhibitor of Streptococcus suis dihydrofolate reductase” (PeerJ, 2021):
# ± gives the standard deviation.
# Legend:
# Streptococcus suis HE06 = test: percent growth relative to DMSO control; higher = less growth inhibition; conditions: 10 µM; incubation time 18 h
# Description: (§1)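 CLSI broth microdilution: 5x10^4 CFU of Streptococcus suis (strain P1/7 or HE06) incubated with 10 µM Pathogen Box compound in cation-adjusted Mueller Hinton broth, 37 °C, 5% CO2, 18 h. Growth read as OD600 and expressed as percent of the DMSO-treated control (100%); mean ± SD of three independent experiments.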
# Streptococcus suis P1/7 = test: as above; conditions: 10 µM; incubation time 18 h
# Description: as §1
Compound,percent growth (Streptococcus suis HE06) [%],percent growth (Streptococcus suis P1/7) [%]
c1ccc2c(c1)CN(CC1CC1)CC1(CCN(Cc3c[nH]c4cnccc34)CC1)O2,85.1 ± 15,91.8 ± 5.5
Cc1cc(C)n(-c2ccc(NC(=O)C3CCN(Cc4cnc(C)s4)CC3)cc2)n1,95.3 ± 24,65.6 ± 19
Cc1cc(NC(=O)c2ccc(Oc3ccc(Cl)cc3O)o2)no1,108 ± 22,124 ± 65
N#Cc1nc(-c2ccccc2)oc1S(=O)(=O)c1ccc(Cl)cc1,96.9 ± 9.2,85.2 ± 19
OC[C@H]1O[C@@H](n2c3ccc(Cl)cc3c3c(-c4cc5ccccc5o4)ncnc32)C(O)[C@H]1O (some centres not stated),93 ± 20,74.8 ± 13
CC[C@H](CO)NCCN[C@H](CC)CO,88.7 ± 6.4,77 ± 21
Cc1cc(Nc2ccncc2)n2nc(C)c(-c3ccccc3Cl)c2n1,73.9 ± 22,105 ± 37
Cc1ccc(S(=O)(=O)Nc2ccc(CN3CCN(C(=O)c4cccc(C#N)c4)CC3)cc2)cc1,104 ± 9.6,114 ± 40
FC(F)(F)c1cccc(-c2nc3c(NCc4ccncc4)nccc3[nH]2)c1,90.4 ± 20,72.5 ± 22
COC(=O)c1cccc2oc(-c3cccc(OC)c3NC(=O)c3cc(-c4ccccc4)on3)nc12,102 ± 25,66 ± 18
O=[N+]([O-])c1cn2c(n1)OC[C@@H](OCc1ccc(OC(F)(F)F)cc1)C2,110 ± 13,90 ± 13
CCCn1nnc(NC(=O)COc2ccc(C3CCCCC3)cc2)n1,115.2 ± 1,85.9 ± 12
COc1cccc(-n2nnnc2S(=O)(=O)Cc2ccccc2)c1,33.8 ± 19,64.7 ± 47
c1coc(CNc2nc(N3CCCCC3)nc3ccccc23)c1,78 ± 7.8,89 ± 32
CC(C)C(Oc1cccc2ccccc12)C(=O)O (configuration not stated),87 ± 4.3,64 ± 22
CCOc1ccccc1C(=O)Nc1cccc(-c2nc3ncccn3c2C)c1,88.1 ± 24,71.6 ± 8.8
COc1cccc(-c2nc3c(N4CCCC4)cccc3n2CC2CCCN2)n1 (configuration not stated),84.4 ± 7,58.2 ± 19
Clc1ccc(-n2cc(COc3ccnc4ccccc34)nn2)cc1,84.2 ± 6,77.9 ± 13
COc1ccc(Cl)cc1NC(=O)CN(C)C(=O)c1cnn(-c2ccccc2)n1,79.4 ± 7.2,80.3 ± 29
c1cc(C2=NCCN2)cc(-c2cc(-c3ccc(C4=NCCN4)cc3)no2)c1,103 ± 19,88.8 ± 25
c1ccc(-c2cc(N3CCCCC3)c3ccccc3n2)nc1,0.646 ± 1.1,0.354 ± 0.61
O=C(Nc1ccnc(-c2cccnc2)n1)c1cc(C(F)(F)F)cc(C(F)(F)F)c1,78.2 ± 14,123 ± 50
CCCCOC(=O)Nc1cc2nc(C3CCCCC3)[nH]c2cc1N1CCCC1,29.6 ± 40,62.9 ± 63
CC(C)(C)n1nc(Cc2cccc3ccccc23)c2c(N)ncnc21,90.1 ± 3.1,87.7 ± 16
c1ccc(Oc2ccc(-c3cc(CN4CCOCC4)[nH]n3)cc2)cc1,90.8 ± 3.9,95.7 ± 15
CN1CCN(c2cc(-c3ccc(F)cc3)nc(-c3ccncc3)n2)CC1,83.6 ± 3.7,89.1 ± 28
